Out of some 360,000 compounds screened, about 17,000 (4.7%) were called active. Roughly 5% stayed inconclusive and do not appear here. No stated cut-off is given here; in the data, active means activity change below about -50%; inconclusive means mostly about -30% to -49%; inactive means weaker than that. The list comes from a sample in which actives are over-represented; it also holds similar structures and randomly drawn compounds.
On the % scale 0 is the no-effect control and ±100 the full control effect.

The nature of this experiment: qHTS for Inhibitors of Inflammasome Signaling: IL-1-beta AlphaLISA Primary Screen. Conditions: THP-1 LPS/ATP IL-1B secretion, 16 h; at 57.5 µM, stronger effect = lower value. A digest of the protocol:
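THP-1 cells pretreated 1 hr with compounds (up to 57.5 uM final), then stimulated with LPS (250 ng/mL final) plus ATP (1.25 mM final); secreted IL-1B measured by AlphaLISA after 16 hr, decreased signal indicating inhibition.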
For `Cc1ccc(C(=O)NCCc2nnc(SCC(=O)Nc3cccc(C(=O)O)c3)n2C)cc1`, the activity change is 3.07% (inactive).

`Cc1ccc(NC(=O)[C@H](Cc2ccccc2)NC(=O)CC[C@H]2O[C@@H](n3ccc(=O)[nH]c3=O)[C@H](O)[C@@H]2O)cc1C`: the activity change was 6.2% (inactive).

Take `CSc1ccc(CN2CCC2(C)C(=O)NCc2ccccc2Br)cc1` (centres undefined): the activity change is 35.5% (inactive).

For `Cc1ccc(NC(=O)CCCNC(=O)c2ccc(Cl)cc2)cc1S(=O)(=O)N1CCCCC1`, the activity change is -6.38% (inactive).

Regarding `COCOc1cccc(CN2CCC(C)(Oc3ccc(SC)cc3)C2)c1` (centres undefined), the activity change is -9.11% (inactive).

For `COc1ccc(-c2csc(Nc3ccccn3)n2)cc1`, the activity change is -86.3% (active).

Take `CN(C)CCOC(=O)C(c1ccccc1)C1(O)CCCC1` (centres undefined): the activity change is -8.97% (inactive).

For the compound `CC(C)C[C@@H](COCc1ccc(Cl)cc1)N1CCN(C(=O)c2ccc(Cl)cc2Cl)CCC1=O`, the activity change was -52.8% (active).

Consider `CC(=O)c1cccc(-c2cnc3c(NC=O)cc(-c4ccccc4Oc4ccccc4)cn23)c1`, for which the activity change was 98.2% (inactive).

Regarding `Cc1ccc(NS(=O)(=O)c2ccc(C(=O)NCCCN3CCOCC3)cc2)cc1`, the activity change is 6.14% (inactive).

As for `CCOC(=O)CNc1nc(Cl)nc(Nc2ccc(OC)cc2OC)n1`, the activity change was -6.02% (inactive).

For `O=C(CSc1c2c(nc3ccc(Cl)cc13)CCCC2)NCc1ccco1`, the activity change is -92.7% (active).

As for `O=C(C1CCCO1)N1CCN(C(=O)C23CC4CC(CC(C4)C2)C3)CC1` (centres undefined), the activity change was 9.67% (inactive).

Turning to `COc1cccc(-n2cc3c(c2-c2ccccc2)c(=O)n(C)c(=O)n3C)c1`, the activity change is 18.5% (inactive).

`O=[N+]([O-])c1ccccc1/C=C/CN1CCC(O)CC1`: the activity change is 7.25% (inactive).

With `C[C@H](CO)N1C[C@H](C)[C@@H](CN(C)C(=O)c2cccc(F)c2)Oc2cc(-c3cncnc3)ccc2S1(=O)=O`, the activity change is 3.54% (inactive).

Take `CCOc1ccc(C(O)Cn2c(=N)n(CCN3CCCCC3)c3ccccc32)cc1` (centres undefined): the activity change was -60.3% (active).

For `COc1ccccc1NC(=O)c1cc(Cl)nnc1Cl`, the activity change was -97.2% (active).

Take `COc1cc2[nH]c(O)c(C=O)c2cc1OC`: the activity change was -8.17% (inactive).

For `COc1ccccc1CC1(C)C(=O)Nc2ccc(OC(F)(F)F)cc21` (centres undefined), the activity change is 4.75% (inactive).

As for `O=C(c1ccccc1)N1CCC(CC2CC(c3ccc(Cl)cc3)=NO2)(C(=O)NCC2CCCCC2)CC1` (centres undefined), the activity change was -55.1% (active).

With `Cc1ccc(S(=O)(=O)N(CCc2ccccc2)c2ccc3c(c2)C2CC3CCN2C(=O)OCc2ccccc2)cc1` (centres undefined), the activity change is -16.8% (inactive).

In the case of `Cc1[nH]c2ccccc2c1/C=C(/C#N)C(=O)NC(C)C`, the activity change is -99.8% (active).

Consider `CCOc1ccc(/C=C(/C#N)c2nnc(N3CCOCC3)n2-c2ccccc2)cc1OC`, for which the activity change was -13.1% (inactive).

For `CC(Sc1nc2c([nH]c3ccccc32)c(=O)n1C)c1ccccc1` (centres undefined), the activity change was 27.7% (inactive).

Take `Cc1ccc(/C=C2/SC(=S)N(CCC(=O)NCCCN3CCOCC3)C2=O)cc1`: the activity change was -83.3% (active).

On to `CCN(CC)S(=O)(=O)c1ccc(N2CCN(C)CC2)c(NC(=O)Nc2ccccc2F)c1`, for which the activity change is -72.3% (active).

Take `N#C/C(=C\C1=C(N2CCOCC2)C(=C\c2ccccc2)/CC1)C(=O)Nc1ccccc1F`: the activity change is 5.35% (inactive).

Consider `CCOC(=O)C1=C(CCc2ccccc2)NC(=O)NC1c1ccc2ccccc2c1` (centres undefined), for which the activity change is -52.7% (active).

For `COc1ccc(NC(=O)C(c2ccncc2)n2c(=O)c(-c3cc4ccccc4[nH]3)nc3ccccc32)cc1` (centres undefined), the activity change is -12% (inactive).

For the compound `COc1cccc(/C=N\Nc2nncc(-c3ccccc3)n2)c1`, the activity change was -16.6% (inactive).

With `COc1ccc(N/C=C(\C2OC(=O)c3ccccc32)[N+](=O)[O-])cc1` (centres undefined), the activity change is -0.0924% (inactive).

For `C/C(=C\C(=O)c1cccnc1)Nc1ccc(C)c(C)c1`, the activity change was -17.1% (inactive).

Regarding `CC(=O)Nc1cccc(-c2cc(NC(C)=O)c3ncc(-c4ccccc4)n3c2)c1`, the activity change is 12.6% (inactive).

With `COCCNC(=O)/C(C#N)=C/c1cccc(OCc2ccccc2)c1`, the activity change was -8.24% (inactive).

Turning to `CCc1nc2ccc(C(=O)NCCNC(C)=O)cn2c1N(CC)Cc1cccc(Br)c1`, the activity change is 27.3% (inactive).

On to `CC(=O)Nc1ccc(NC(=O)COc2ccc(-c3ccccc3)cc2)cc1`, for which the activity change is -15.4% (inactive).

Take `S=C(Nc1ccccc1)Nc1ccc2ccccc2c1`: the activity change is -11.8% (inactive).

With `O=C(Nc1ccc(N2CCN(C(=O)c3ccccc3)CC2)c(Cl)c1)c1cccnc1`, the activity change was -81.2% (active).

`COc1ccc(S(=O)(=O)N2CCN(C)CC2)c(C)c1`: the activity change was -5.01% (inactive).

Regarding `Cc1cccc(OP(=O)(Nc2c(C)n(C)n(-c3ccccc3)c2=O)Oc2cccc(C)c2)c1`, the activity change is -27.9% (inactive).

Regarding `CCOc1cc2[nH]c(=S)n(Cc3ccc(C(=O)NCCOC)cc3)c(=O)c2cc1OCC`, the activity change was 0% (inactive).

Take `O=C(CCC(=O)N1CCN(S(=O)(=O)c2ccc(Cl)cc2)CC1)NCc1cccc(C(F)(F)F)c1`: the activity change was -52.1% (active).

In the case of `COc1ccc(Sc2ccc(NC(=O)c3cccc(Cl)c3)cc2C#N)cc1`, the activity change is -1.44% (inactive).

`O=C(Nc1ccccc1F)c1ccccc1-c1ccc(C(F)(F)F)cc1`: the activity change was 9.12% (inactive).

With `OC[C@@H]1CN(Cc2ccc3c(c2)OCO3)C[C@H](n2cnc3c(NCc4ccco4)ncnc32)O1`, the activity change is 0.259% (inactive).

As for `CCCCCCCN=C(C)c1ccccc1O`, the activity change was 19.8% (inactive).

In the case of `Cc1cc(NC(=O)CSc2ncc(C(F)(F)F)cc2Cl)no1`, the activity change is -7.22% (inactive).

For `CCn1ccnc1CN(C)Cc1nc(-c2ccc3c(c2)OCO3)no1`, the activity change was 1.77% (inactive).

Turning to `NC(Cc1ccccc1)c1csc(Nc2cc(Oc3ccccc3)ncn2)n1` (centres undefined), the activity change was 0% (inactive).

As to `CCC1CCCCN1C(=O)CSc1nc(C)cc(C)n1` (centres undefined), the activity change is -6.03% (inactive).

In the case of `Cc1ccnc(NS(=O)(=O)c2ccc(NC(=O)c3oc4ccc(F)cc4c3C)cc2)n1`, the activity change is 4.03% (inactive).

As to `CCc1noc(C)c1C(=O)Nc1nc(-c2ccccc2)cs1`, the activity change is 61.4% (inactive).

For `CCOC(=O)Cc1csc(NC(=O)Nc2ccccc2)n1`, the activity change was -69.2% (active).

On to `CC(=O)Nc1ccc(S(=O)(=O)Nc2ccc(N3CCCCC3)cc2)cc1`, for which the activity change was 0% (inactive).

As for `COc1ccc(-c2ccc(CN3C(CC(C)C)C(=O)N(Cc4cn(CC5CCCCC5)nn4)CCS3(=O)=O)cc2)cn1` (centres undefined), the activity change was -12.3% (inactive).

Consider `Cc1cccc(C)c1-n1nnnc1C1(C)CCC(=O)N1CCOc1ccccc1` (centres undefined), for which the activity change is 33.1% (inactive).

For the compound `O=C1NC[C@H](CCCCN2C[C@H](Cc3ccc(O)cc3)N(CCc3ccccc3)C(=O)C2=O)N(CCc2ccccc2)C1=O`, the activity change was 4.59% (inactive).

For the compound `O=C(CSc1ncn[nH]1)NCc1ccc2c(c1)OCO2`, the activity change was 17.5% (inactive).

Values taken from PubChem BioAssay AID743279 (National Center for Advancing Translational Sciences (NCATS), 2014).
